Source: PubChem BioAssay (The Scripps Research Institute Molecular Screening Center)
Compounds with a hit are over-represented: about 3.5% of the library has one in this group of screens.
MITF inh – MITF inhibitors, primary screen, biochemical, AlphaScreen, human; Microphthalmia-associated transcription factor (Homo sapiens), O75030; AlphaScreen MITF homodimerization, bead proximity signal; inhibition, % at 2.6 µM; actives 0.91% (n = 650,000); in the data active = inhibition above about 50%;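 also: 0% = vehicle wells with protein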
FBW7 act – FBW7 E3 ligase activators, primary screen, biochemical, AlphaScreen, human | F-box/WD repeat-containing protein 7 (Homo sapiens), Q969H0 | AlphaScreen FBW7–phospho-cyclin E peptide binding, activator screen | normalized activity (activation), % at 26.1 µM | actives 0.13% (n = 650,000); in the data active = normalized activity above about 1.9%;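 also: purified mutant Fbw7 with reduced substrate affinity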
GPR151 activ – activators of human GPR151, primary screen, cell-based, PathHunter beta-arrestin, luminescence; G-protein coupled receptor 151 (Homo sapiens), Q8TDV0; PathHunter beta-arrestin GPR151 cells; activation, % at 11.2 µM; actives 1% (n = 650,000); in the data active = activation above about 4.9%;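 also: 0% = median of compound wells and 100% = cells with positive control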
Target sequence (Q8TDV0 whole entry, looked up): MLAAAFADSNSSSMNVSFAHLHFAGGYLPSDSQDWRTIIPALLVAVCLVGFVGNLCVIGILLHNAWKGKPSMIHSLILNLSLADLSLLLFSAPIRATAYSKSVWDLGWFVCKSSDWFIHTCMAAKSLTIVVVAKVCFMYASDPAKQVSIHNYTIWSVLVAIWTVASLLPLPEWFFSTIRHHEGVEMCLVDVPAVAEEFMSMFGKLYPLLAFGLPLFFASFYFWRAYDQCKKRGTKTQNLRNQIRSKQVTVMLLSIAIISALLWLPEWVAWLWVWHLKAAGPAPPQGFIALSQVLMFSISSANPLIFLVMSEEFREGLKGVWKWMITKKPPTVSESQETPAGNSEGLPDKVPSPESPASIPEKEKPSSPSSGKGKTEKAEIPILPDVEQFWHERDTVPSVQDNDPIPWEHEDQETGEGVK
TEAD-YAP block – TEAD-YAP interaction inhibition, primary screen, TEAD-YAP interaction inhibitor project, luminescence, HEK-TIYL cells. actives 1.4% (n = 640,000). TEAD-Gal4/YAP UAS-luciferase luminescence. inhibition, % at 9.12 µM. AID 1259422, 2018; in the data active = inhibition above about 32%;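 also: 0% = median of test compound wells and 100% = reference inhibitor wells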
The depositor's hits bear a star.

Screening NC(=O)c1ccc(-c2nc(NCc3cccnc3)c3ncn(Cc4ccc(C(F)(F)F)cc4)c3n2)cc1 returned MITF inh -4, FBW7 act 1, GPR151 activ -1 and TEAD-YAP block 46*.
Screening CC(=O)c1cccc(NC(=O)CSc2ccc(-c3ccccn3)nn2)c1 returned MITF inh 47, FBW7 act -2, GPR151 activ -4 and TEAD-YAP block 5.
O=C(NCCO)c1cncc(-c2cccs2)c1 was read as MITF inh 21, FBW7 act 0, GPR151 activ 1 and TEAD-YAP block -10.
For NC(=O)c1ccc(-c2nc(Nc3ccccc3)c3ncn(-c4ccsc4)c3n2)cc1 the results were MITF inh 16, FBW7 act 0, GPR151 activ 0 and TEAD-YAP block 50*.
`CCN1CCN(CCOc2ccccc2CO)CC1` gave MITF inh 39, FBW7 act -1, GPR151 activ 0 and TEAD-YAP block 7.
Screening CC(C)NC(=O)N1CCC(c2nnc(C3CC3)s2)CC1 returned MITF inh 12, FBW7 act 2.1*, GPR151 activ -1 and TEAD-YAP block 4.
For COc1cc(C2CC(=O)c3c([nH]c(C(=O)OCCOC(C)C)c3C)C2)cc(OC)c1OC (stereo not given) the results were MITF inh 4, FBW7 act 0, GPR151 activ 2 and TEAD-YAP block 66*.
For COCc1nnc(NC(=O)c2ccccc2I)s1 the results were MITF inh -13, FBW7 act 0, GPR151 activ 1 and TEAD-YAP block -12.
`CCOc1ccc(NC(=O)c2cc(OC)nc3ccccc23)cc1` gave MITF inh 6, FBW7 act 0, GPR151 activ -1 and TEAD-YAP block 52*.
CC(=O)c1cccc(-c2nc(NCCO)c3ncn(-c4ccsc4)c3n2)c1 was read as MITF inh 19, FBW7 act 0, GPR151 activ -2 and TEAD-YAP block 49*.
COCc1c(C(=O)N/N=C/c2cccc(OC)c2O)nnn1-c1nonc1N was read as MITF inh 61*, FBW7 act 0, GPR151 activ 0 and TEAD-YAP block 73*.
`O=C(Nc1cc(=O)[nH]c(=O)[nH]1)c1cccc(Cl)c1` gave MITF inh -5, FBW7 act 0, GPR151 activ -2 and TEAD-YAP block 40*.
`Cc1ccc(OCNC(=O)N2CCOCC2)cc1` gave MITF inh 14, FBW7 act 0, GPR151 activ 0 and TEAD-YAP block -4.
Screening CCOC(=O)c1ccc(NC(=O)c2cc([N+](=O)[O-])ccc2Cl)cc1 returned MITF inh 11, FBW7 act 0, GPR151 activ 1 and TEAD-YAP block 39*.
Screening COc1cc(Nc2nc(Nc3ccc(NC(C)=O)cc3)c3ncn(-c4ccccc4)c3n2)cc(OC)c1OC returned MITF inh -9, FBW7 act 0, GPR151 activ -2 and TEAD-YAP block 39*.
CC(=O)Nc1ccc(Nc2nc(N3CCc4ccccc4C3)nc3c2ncn3-c2ccsc2)cc1 was read as MITF inh 10, FBW7 act 0, GPR151 activ -3 and TEAD-YAP block 40*.
COc1cc(OC)c2c(c1)C1C=CCC1C(c1ccc(OC)c([N+](=O)[O-])c1)N2 (stereo not given) was read as MITF inh 12, FBW7 act 0, GPR151 activ 1 and TEAD-YAP block 2.
Screening CN(C(=O)CSc1nnc(-c2ccc(Cl)cc2)o1)C1(C#N)CCCCC1 returned MITF inh -5, FBW7 act 0, GPR151 activ 2 and TEAD-YAP block 11.
`CCOC(=O)C1CCN(C2=NS(=O)(=O)c3ccccc32)CC1` gave MITF inh -7, FBW7 act 0, GPR151 activ -1 and TEAD-YAP block 2.
Screening Cn1nnc(-c2ccc(Nc3nccc(-c4cc(C#N)cc(N5CCCC(O)C5)c4)n3)cc2)n1 (stereo not given) returned MITF inh 0, FBW7 act 0, GPR151 activ 1 and TEAD-YAP block 63*.
For COc1ccc(CCNc2cc(N3CCN(C(=O)c4ccc(Br)cc4)CC3)ccc2[N+](=O)[O-])cc1OC the results were MITF inh -7, FBW7 act 0, GPR151 activ -1 and TEAD-YAP block -3.
`CCCCNC(=O)c1c[nH]c2ccc(S(=O)(=O)N(CC)c3ccc(F)cc3)cc2c1=O` gave MITF inh 6, FBW7 act 0, GPR151 activ 0 and TEAD-YAP block 0.
Screening C(=N\n1cnnc1)/c1ccc(Nc2ccccc2)cc1 returned MITF inh 8, FBW7 act 0, GPR151 activ 0 and TEAD-YAP block -2.
For Cc1ncc2c(c1CNC(=O)Cc1cccs1)CCN(C(=O)CCC1CCCC1)C2 the results were MITF inh 9, FBW7 act 0, GPR151 activ 0 and TEAD-YAP block -8.
Cc1ccc(C)c(NC(=O)CSc2nnc(C)c(=O)[nH]2)c1 was read as MITF inh -10, FBW7 act 0, GPR151 activ 1 and TEAD-YAP block 17.
Cc1nc(SC2CC(=O)N(c3ccccc3)C2=O)c(C#N)c(C)c1C (stereo not given) was read as MITF inh 12, FBW7 act 1, GPR151 activ 1 and TEAD-YAP block 57*.
`CC1(C)CC(=O)C=C(NNS(=O)(=O)c2ccccc2)C1` gave MITF inh 15, FBW7 act 0, GPR151 activ 0 and TEAD-YAP block 8.
`Cc1ccc(S(=O)(=O)Nc2ccccc2/C=N/n2cnnc2)cc1` gave MITF inh 11, FBW7 act 0, GPR151 activ 2 and TEAD-YAP block 51*.
Screening CSc1nnc(NC(=O)c2ccc(F)cc2)s1 returned MITF inh -17, FBW7 act 0, GPR151 activ -8 and TEAD-YAP block -35.
For Cc1ccc2ccc(C(Nc3ccccn3)c3ccc(C)c(C)c3)c(O)c2n1 (stereo not given) the results were MITF inh 9, FBW7 act 0, GPR151 activ 0 and TEAD-YAP block 10.
`N=C1/C(=C/c2ccc(-c3cccc(C(=O)O)c3)o2)C(=O)N=C2SC(COc3ccccc3)=NN12` gave MITF inh 5, FBW7 act 0, GPR151 activ -2 and TEAD-YAP block 1.
For CCOc1ccc(C)cc1S(=O)(=O)Nc1ccc(I)cc1 the results were MITF inh -5, FBW7 act 0, GPR151 activ 1 and TEAD-YAP block 42*.
For COc1ccc2c(c1)C1NC(=S)N(c3ccc(Br)cc3)C(C)(O2)C1C(=O)Nc1ccc(Cl)cc1 (stereo not given) the results were MITF inh 10, FBW7 act 0, GPR151 activ 1 and TEAD-YAP block 2.
